# Measurements published in PMC5540273 (PLoS ONE, 2017).
# “And” between values parts separate entries of the source, which are not always exact repeats. Equal entries are not always repeated. Where two headings read alike, the source gives them in different places.
# Experiments:
# MAP4K3 = conditions: concentration: 1 μM, replicates: in singlicate; n = 1
# MAP4K4 = conditions: concentration: 1 μM, replicates: in singlicate, n = 1
# MAP4K5 = conditions: concentration: 1 μM, replicates: in singlicate, n = 1
# MAPKAPK2 = conditions: concentration: 1 μM, replicates: in singlicate, n = 1
# MAPKAPK5 = conditions: concentration: 1 μM, replicates: in singlicate; n = 1
# MARK1 = conditions: concentration: 1 μM, replicates: in singlicate, n = 1
# MARK2 = conditions: concentration: 1 μM, replicates: in singlicate, n = 1
# MARK3 = conditions: concentration: 1 μM, replicates: in singlicate, n = 1
# MARK4 = conditions: concentration: 1 μM, replicates: in singlicate, n = 1
# MAST1 = conditions: concentration: 1 μM, replicates: in singlicate, n = 1
# MEK1 = system: T1, MEK1; conditions: concentration: 1 μM, replicates: in singlicate, n = 1
# T1 construct: gene MAP2K1
# MEK2 = system: T2, MEK2; conditions: concentration: 1 μM, replicates: in singlicate; n = 1
# T2 construct: gene MAP2K2
# MEK3 = system: T3, MEK3; conditions: concentration: 1 μM, replicates: in singlicate; n = 1
# T3 construct: gene MAP2K3
# MEK4 = system: T4, MEK4; conditions: concentration: 1 μM, replicates: in singlicate, n = 1
# T4 construct: gene MAP2K4
# MEK5 = system: T5, MEK5; conditions: concentration: 1 μM, replicates: in singlicate; n = 1
# T5 construct: gene MAP2K5
# MEK6 = system: T6, MEK6; conditions: concentration: 1 μM, replicates: in singlicate, n = 1
# T6 construct: gene MAP2K6
# MELK = conditions: concentration: 1 μM, replicates: in singlicate, n = 1
# MERTK = conditions: concentration: 1 μM, replicates: in singlicate, n = 1
# MET = conditions: concentration: 1 μM, replicates: in singlicate, n = 1
# MINK = system: T7, MINK; conditions: concentration: 1 μM, replicates: in singlicate, n = 1
# T7 construct: gene MINK1
# 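Also: KINOMEscan kinase panel screen.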
smiles,measurement,setting,value
CN1c2ccc(CNc3ccc(F)cc3)cc2-c2c(cnn2C)S1(=O)=O,%Inh,MAP4K3,8%
same,%Inh,MAP4K4,0%
same,%Inh,MAP4K5,0%
same,%Inh,MAPKAPK2,0%
same,%Inh,MAPKAPK5,0%
same,%Inh,MARK1,3%
same,%Inh,MARK2,0%
same,%Inh,MARK3,0%
same,%Inh,MARK4,11%
same,%Inh,MAST1,0%
same,%Inh,MEK1,11%
same,%Inh,MEK2,18%
same,%Inh,MEK3,13%
same,%Inh,MEK4,22%
same,%Inh,MEK5,31%
same,%Inh,MEK6,0%
same,%Inh,MELK,0%
same,%Inh,MERTK,0%
same,%Inh,MET,0%
same,%Inh,MINK,26%
C[C@@H](Oc1cc(-n2cnc3ccc(NC(=O)NC(C)(C)C)cc32)sc1C(N)=O)c1ccccc1Cl [GSK346294],%Inh,MAP4K3,0%
same,%Inh,MAP4K4,2%
same,%Inh,MAP4K5,0%
same,%Inh,MAPKAPK2,12%
same,%Inh,MAPKAPK5,0%
same,%Inh,MARK1,1%
same,%Inh,MARK2,0%
same,%Inh,MARK3,0%
same,%Inh,MARK4,9%
same,%Inh,MAST1,0%
same,%Inh,MEK1,0%
same,%Inh,MEK2,0%
same,%Inh,MEK3,0%
same,%Inh,MEK4,14%
same,%Inh,MEK5,18%
same,%Inh,MEK6,0%
same,%Inh,MELK,21%
same,%Inh,MERTK,8%
same,%Inh,MET,0%
same,%Inh,MINK,4%
O=C1Cc2cc(Nc3nc(NCc4cccc(S(=O)(=O)C(F)(F)F)c4)ncc3C(F)(F)F)ccc2N1,%Inh,MAP4K3,13%
same,%Inh,MAP4K4,0%
same,%Inh,MAP4K5,0%
same,%Inh,MAPKAPK2,4%
same,%Inh,MAPKAPK5,30%
same,%Inh,MARK1,5%
same,%Inh,MARK2,0%
same,%Inh,MARK3,19%
same,%Inh,MARK4,6%
same,%Inh,MAST1,0%
same,%Inh,MEK1,0%
same,%Inh,MEK2,0%
same,%Inh,MEK3,15%
same,%Inh,MEK4,30%
same,%Inh,MEK5,0%
same,%Inh,MEK6,14%
same,%Inh,MELK,0%
same,%Inh,MERTK,0%
same,%Inh,MET,0%
same,%Inh,MINK,0%
CC(C)(C)n1cnc2c(N)ncnc21 [SKF-97359],%Inh,MAP4K3,0%
same,%Inh,MAP4K4,0%
same,%Inh,MAP4K5,0%
same,%Inh,MAPKAPK2,0%
same,%Inh,MAPKAPK5,0%
same,%Inh,MARK1,0%
same,%Inh,MARK2,1%
same,%Inh,MARK3,21%
same,%Inh,MARK4,3%
same,%Inh,MAST1,58%
same,%Inh,MEK1,0%
same,%Inh,MEK2,0%
same,%Inh,MEK3,39%
same,%Inh,MEK4,0%
same,%Inh,MEK5,8%
same,%Inh,MEK6,0%
same,%Inh,MELK,0%
same,%Inh,MERTK,0%
same,%Inh,MET,0%
same,%Inh,MINK,0%
CNc1ncnc2[nH]ncc12 [SKF-18355],%Inh,MAP4K3,0%
same,%Inh,MAP4K4,0%
same,%Inh,MAP4K5,0%
same,%Inh,MAPKAPK2,0%
same,%Inh,MAPKAPK5,0%
same,%Inh,MARK1,23%
same,%Inh,MARK2,14%
same,%Inh,MARK3,35%
same,%Inh,MARK4,59%
same,%Inh,MAST1,70%
same,%Inh,MEK1,13%
same,%Inh,MEK2,40%
same,%Inh,MEK3,31%
same,%Inh,MEK4,18%
same,%Inh,MEK5,55%
same,%Inh,MEK6,10%
same,%Inh,MELK,0%
same,%Inh,MERTK,0%
same,%Inh,MET,0%
same,%Inh,MINK,18%
COc1cc(Nc2nccc(N3CCC(NC(=O)c4cccc(NC(C)=O)c4)C3)n2)cc(OC)c1OC (centres unmarked) [GSK1379754],%Inh,MAP4K3,2%
same,%Inh,MAP4K4,23%
same,%Inh,MAP4K5,10%
same,%Inh,MAPKAPK2,0%
same,%Inh,MAPKAPK5,0%
same,%Inh,MARK1,0%
same,%Inh,MARK2,0%
same,%Inh,MARK3,0%
same,%Inh,MARK4,15%
same,%Inh,MAST1,0%
same,%Inh,MEK1,0%
same,%Inh,MEK2,0%
same,%Inh,MEK3,7%
same,%Inh,MEK4,17%
same,%Inh,MEK5,93.5%
same,%Inh,MEK6,0%
same,%Inh,MELK,19%
same,%Inh,MERTK,30%
same,%Inh,MET,21%
same,%Inh,MINK,27%
O=c1cc(N2CCOCC2)nc2n(Cc3cccc(C(F)(F)F)c3)ccn12 [GSK2297543],%Inh,MAP4K3,0%
same,%Inh,MAP4K4,0%
same,%Inh,MAP4K5,0%
same,%Inh,MAPKAPK2,0%
same,%Inh,MAPKAPK5,0%
same,%Inh,MARK1,1%
same,%Inh,MARK2,0%
same,%Inh,MARK3,0%
same,%Inh,MARK4,12%
same,%Inh,MAST1,9%
same,%Inh,MEK1,0%
same,%Inh,MEK2,0%
same,%Inh,MEK3,0%
same,%Inh,MEK4,31%
same,%Inh,MEK5,0%
same,%Inh,MEK6,0%
same,%Inh,MELK,4%
same,%Inh,MERTK,0%
same,%Inh,MET,0%
same,%Inh,MINK,0%
Cc1cccc(-c2nc(-c3ccc(S(C)(=O)=O)cc3)sc2-c2ccncc2)c1,%Inh,MAP4K3,0%
same,%Inh,MAP4K4,30%
same,%Inh,MAP4K5,0%
same,%Inh,MAPKAPK2,1%
same,%Inh,MAPKAPK5,0%
same,%Inh,MARK1,34%
same,%Inh,MARK2,0%
same,%Inh,MARK3,0%
same,%Inh,MARK4,31%
same,%Inh,MAST1,31%
same,%Inh,MEK1,2%
same,%Inh,MEK2,1%
same,%Inh,MEK3,0%
same,%Inh,MEK4,27%
same,%Inh,MEK5,12%
same,%Inh,MEK6,14%
same,%Inh,MELK,5%
same,%Inh,MERTK,12%
same,%Inh,MET,10%
same,%Inh,MINK,16%
CC(C)(CN)c1nc(-c2ccc(Cl)c(O)c2)c(-c2ccncc2)[nH]1.O=C(O)C(F)(F)F [SB-477794],%Inh,MAP4K3,0%
same,%Inh,MAP4K4; 1 µM,81% and 83%
same,%Inh,MAP4K5; 1 µM,17% and 26%
same,%Inh,MAPKAPK2; 1 µM,13% and 0%
same,%Inh,MAPKAPK5,0%
same,%Inh,MARK1; 1 µM,0% and 4%
same,%Inh,MARK2; 1 µM,0% and 22%
same,%Inh,MARK3; 1 µM,0% and 6%
same,%Inh,MARK4; 1 µM,0% and 13%
same,%Inh,MAST1; 1 µM,0% and 45%
same,%Inh,MEK1; 1 µM,14% and 2%
same,%Inh,MEK2,20%
same,%Inh,MEK3,0%
same,%Inh,MEK4; 1 µM,0% and 8%
same,%Inh,MEK5,99.5%
same,%Inh,MEK6; 1 µM,0% and 100%
same,%Inh,MELK; 1 µM,25% and 51%
same,%Inh,MERTK; 1 µM,32% and 45%
same,%Inh,MET; 1 µM,0% and 12%
same,%Inh,MINK; 1 µM,91.7% and 93.9%
COc1ccc(Nc2nccc(N3CCC(NC(=O)Nc4cc(C)ccc4C)C3)n2)cc1 (centres unmarked) [GSK1379741],%Inh,MAP4K3,0%
same,%Inh,MAP4K4,0%
same,%Inh,MAP4K5,0%
same,%Inh,MAPKAPK2,14%
same,%Inh,MAPKAPK5,0%
same,%Inh,MARK1,0%
same,%Inh,MARK2,0%
same,%Inh,MARK3,0%
same,%Inh,MARK4,0%
same,%Inh,MAST1,9%
same,%Inh,MEK1,0%
same,%Inh,MEK2,0%
same,%Inh,MEK3,0%
same,%Inh,MEK4,14%
same,%Inh,MEK5,44%
same,%Inh,MEK6,0%
same,%Inh,MELK,0%
same,%Inh,MERTK,24%
same,%Inh,MET,0%
same,%Inh,MINK,0%
